Measured values taken from PubChem BioAssay (NCATS).
Inconclusive results are not listed. Active and inactive are the calls of the source. The call rests on the fitted dose curve; in most records, active means well fitted inhibition curve with a large enough effect; inconclusive means small, poorly fitted or top-dose-only effect; inactive means flat fitted curve, though single readings scatter.
On the % scale 0 is the no-effect control and ±100 the full control effect.

Test: P-glycoprotein substrates identified in KB-8-5-11 adenocarcinoma cell line, qHTS therapeutic library screen (AID 1346987); further: nearly all actives have a fitted effect of over 65% in size
Settings: KB-8-5-11 (P-gp overexpressing) viability, CellTiter-Glo, 72 h; series mostly up to 44.5 µM; activity change, negative = cytotoxicity: at the top concentration
Summary of the method: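 Luminescence from CellTiter-Glo, read 5 min after addition, quantified survival of KB-8-5-11 (P-gp-overexpressing) cells exposed to compounds for 72 h. AC50 was derived from concentration-response curves.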
For `C[C@H]1CCN2C[C@]34C[C@@]5(C(=O)Nc6c5ccc5c6OC=CC(C)(C)O5)C(C)(C)C3C[C@]12C(=O)N4C` (some centres undefined), the “activity change, negative = cytotoxicity” value was 2.22% [at 17.3 µM] (inactive).
With `C=C1C(O)CC2C(C(=O)O)=COC(OC3OC(CO)C(O)C(O)C3OC(=O)/C=C\c3ccc(O)cc3)C12` (centres undefined) the “outcome” value was “inactive [at 17.3 µM]”.
For `COc1cc(O)c(C(=O)O)c(CCc2ccccc2)c1`, the “outcome” value was “inactive”.
With `C=C1CC/C=C(/C(=O)O)CCC2C1CC2(C)C` (centres undefined) the “outcome” value was “inactive”.
In the case of `O=C(/C=C/c1ccc(O)c(O)c1)OC[C@H]1O[C@@H](OC2CCCCC2O)[C@H](O)[C@@H](O)[C@@H]1O` (some centres undefined), the “outcome” value was “inactive [at 17.3 µM]”.
In the case of `C/C(=C\CCC(C)(C)O)CCO[C@@H]1O[C@H](CO[C@@H]2O[C@@H](C)[C@H](O)[C@@H](O)[C@H]2O)[C@@H](O)[C@H](O)[C@H]1O`, the “activity change, negative = cytotoxicity” value was 8.58% [at 17.3 µM] (inactive).
With `CC(C)[C@@H](C(=O)O)N1Cc2c(cc(O)c3c2O[C@]2(C3)[C@H](C)CCC3C(C)(C)[C@H](O)[C@H](O)C[C@@]32C)C1=O` (some centres undefined) the “activity change, negative = cytotoxicity” value was 9.41% [at 17.3 µM] (inactive).
For `CC1OC(OC2C(OC(=O)[C@]34CCC(C)(C)C[C@H]3C3=CCC5[C@@]6(C)CC[C@H](OC7OC(C(=O)O)C(O)C(O)C7O)C(C)(C)C6CC[C@@]5(C)[C@]3(C)CC4O)OC(CO)C2O)C(O)C(O)C1OC1OCC(O)C(O)C1O` (some centres undefined), the activity change, negative = cytotoxicity was 7.83% [at 9.29 µM] (inactive).
In the case of `CC12CC(c3ccoc3)OC(=O)C1CCC1(C)C2CCC(O)C1(C)O` (centres undefined), the “activity change, negative = cytotoxicity” value was -0.382% (inactive).
For `COc1ccc(-n2c(=O)[nH]c3cc(C(=O)NCc4ccc(Cl)cc4)sc3c2=O)nc1OC`, the “activity change, negative = cytotoxicity” value was 5.9% (inactive).
With `C=C1CC[C@@H]2[C@](C)(CO)[C@H](O[C@@H]3O[C@H](CO)[C@@H](O)[C@H](O)[C@H]3O)CC[C@@]2(C)[C@@H]1C/C=C1/C(=O)OC[C@H]1O` the “activity change, negative = cytotoxicity” value was -13.1% [at 17.3 µM] (inactive).
In the case of `C[C@@H]1O[C@@H](O[C@H]2[C@H](O)[C@@H](O)[C@H](OC(=O)[C@]34CCC(C)(C)C[C@H]3C3=CCC5[C@@]6(C)CC[C@H](O[C@@H]7O[C@H](C(=O)O)[C@@H](O)[C@H](O)[C@H]7O)C(C)(C)C6CC[C@@]5(C)[C@]3(C)CC4)O[C@@H]2CO)[C@H](O)[C@H](O)[C@H]1O` (some centres undefined), the outcome was “inactive [at 9.29 µM]”.
With `CC(C)(O)C1CC=C(C(=O)OC[C@H]2O[C@@H](OC(=O)C3=CCC(C(C)(C)O)CC3)[C@H](O)[C@@H](O)[C@@H]2O)CC1` (some centres undefined) the “outcome” value was “inactive [at 17.3 µM]”.
For `C=C(COC(=O)CC(C)C)C1Cc2cc(C(C)=O)ccc2O1` (centres undefined), the “outcome” value was “inactive”.
For `C=C(C(=O)O)[C@H]1C[C@]2(C)C(=O)CC[C@]23O[C@H]1C[C@@H]3C`, the “activity change, negative = cytotoxicity” value was 3.49% (inactive).
With `CC1=CC(=O)CC(C)(C)C1/C=C/C(C)OC1OC(COC2OCC(O)C(O)C2O)C(O)C(O)C1O` (centres undefined) the “activity change, negative = cytotoxicity” value was 7.82% [at 17.3 µM] (inactive).
With `CC1=CC2=C(C)C(=O)C(C)(O)C(O)C2CO1` (centres undefined) the “activity change, negative = cytotoxicity” value was 1.72% (inactive).
For `CC(=O)c1c(C)cccc1O[C@@H]1O[C@H](CO)[C@@H](O)[C@H](O)[C@H]1O`, the “outcome” value was “inactive”.
In the case of `C=C1Cc2c(Cl)cc3[nH]c4c5c3c2[C@@]2(O)[C@@H]1C[C@@H]2C(C)(C)O[C@H]5C1CC[C@@]2(O)[C@@]35O[C@@H]3[C@H]3OC(C)(C)[C@H]3O[C@H]5CC[C@]2(C)[C@@]41C` (some centres undefined), the “outcome” value was “inactive [at 17.3 µM]”.
With `C=C1C(O)CCC2(C)CC3(OC)OC(=O)C(C)=C3CC12` (centres undefined) the “outcome” value was “inactive”.
With `C[C@@H]1CC[C@]2(C(=O)O)CC[C@]3(C)C(=CCC4[C@@]5(C)C[C@@H](O)[C@H](O)[C@@](C)(CO)C5CC[C@]43C)C2[C@H]1C` (some centres undefined) the “outcome” value was “inactive [at 17.3 µM]”.
With `CC1=C2CC(O)(C(C)(C)O)C(O[C@@H]3O[C@H](CO)[C@@H](O)[C@H](O)[C@H]3O)CC(C)C2CC1=O` (some centres undefined) the “outcome” value was “inactive [at 17.3 µM]”.
With `CC1CCC2C(C)(C)C(O)C(O)CC2(C)C12Cc1c(O)cc(CO)c(C=O)c1O2` (centres undefined) the “activity change, negative = cytotoxicity” value was 5.06% [at 17.3 µM] (inactive).
For `O=C(O)C[C@H]1CCC(=O)[C@@H]1C/C=C\CCO`, the “activity change, negative = cytotoxicity” value was 1.97% (inactive).
For `COc1cc(C(O)C2COC(c3ccc(OC4OC(CO)C(O)C(O)C4O)c(OC)c3)C2CO)ccc1O` (centres undefined), the “activity change, negative = cytotoxicity” value was 7.77% [at 17.3 µM] (inactive).
In the case of `COC(=O)c1ccccc1O[C@@H]1O[C@H](CO[C@@H]2OC[C@@H](O)[C@H](O)[C@H]2O)[C@@H](O)[C@H](O)[C@H]1O`, the “outcome” value was “inactive [at 17.3 µM]”.
For `CC1=CC(=O)C(=C(C)C)CC2C(C)(O)CCC12O` (centres undefined), the “activity change, negative = cytotoxicity” value was 0.343% (inactive).
In the case of `C/C=C/C=C/C(=O)OC1CC/C=C/C(O)C(O)C(CCC)OC1=O` (centres undefined), the “activity change, negative = cytotoxicity” value was -8.22% (inactive).
For `O=C1C[C@@]2(C(=O)N1)C(=O)N(Cc1ccc(Br)cc1F)C(=O)c1cccn12`, the “outcome” value was “inactive”.
With `O=C(O)CC1(O)C(=O)Nc2ccccc21` (centres undefined) the “activity change, negative = cytotoxicity” value was 6.68% [at 93.4 µM] (inactive).
For `C=CC(C)(O)CCC1C(C)(O)CCC2C(C)(C)CCCC21C` (centres undefined), the “activity change, negative = cytotoxicity” value was -4.2% (inactive).
For `COCC1OC(OC(C)(C)C2CCC3(C)C=C(C4CCC5C4(C)CC(O)C4OC(C(C)(C)O)CCC45C)CCC3O2)C(NC(C)=O)C(O)C1O` (centres undefined), the “activity change, negative = cytotoxicity” value was 3.69% [at 17.3 µM] (inactive).
With `CC(C)c1ccc2c(c1)C(O)CC1C(C)(C(=O)O)CCCC21C` (centres undefined) the “activity change, negative = cytotoxicity” value was 5.92% (inactive).
With `CC(C)Oc1ccc(-c2nc(-c3cccc4c3CCC4NCCC(=O)O)no2)cc1C#N` (centres undefined) the “outcome” value was “inactive”.
For `OC[C@H]1O[C@@H](OCCc2ccccc2)[C@H](O)[C@@H](O)[C@@H]1O`, the “outcome” value was “inactive”.
With `CC(O)/C=C/C1(O)C(C)C(O)C(O[C@@H]2O[C@H](CO)[C@@H](O)[C@H](O)[C@H]2O)CC1(C)C` (some centres undefined) the “activity change, negative = cytotoxicity” value was 5.51% [at 17.3 µM] (inactive).
In the case of `C[C@H]1[C@H](C)C[C@@H](C(=O)O)C2CC[C@]3(C)C(=CC[C@@H]4[C@@]5(C)CC[C@H](O)C(C)(C)[C@@H]5CC[C@]43C)[C@@H]21` (some centres undefined), the “activity change, negative = cytotoxicity” value was -20.3% (inactive).
With `Cn1c2ccc(NC(=O)c3ccccc3)cc2c(=O)n2nc(C(=O)O)cc12` the “outcome” value was “inactive [at 17.3 µM]”.
For `CC1=C2C(=O)C=C(CO)C2C2OC(=O)C(CS(=O)(=O)O)C2C(OC(=O)Cc2ccc(O)cc2)C1` (centres undefined), the “activity change, negative = cytotoxicity” value was -0.241% [at 17.3 µM] (inactive).
